Test system: Vero E6 infected with SARS-CoV-2
Experiment: inhibition of SARS-CoV-2 cytopathic effect; higher = more antiviral protection, active = above 15
Details: 48 h

Measured: inhibition of SARS-CoV-2 cytopathic effect

Cc1ccc2c(c1)C1(CCN(CCc3nc(-c4ccccc4)oc3C)CC1)OC(=O)N2
inactive: 1 nM 1.69% | 8.33 nM 4.93% | 100 nM 0.82% | 833.33 nM -0.79% | 10000 nM -7.82%

CCN(Cc1ccc(Cl)nc1)/C(=C/[N+](=O)[O-])NC [nitenpyram]
inactive: 1 nM 0.79% | 8.33 nM -0.17% | 100 nM -0.29% | 833.33 nM -1.84% | 10000 nM 1.08%

C=CCN1CCc2nc(N)sc2CC1 [talipexole]
inactive: 1 nM -0.94% | 8.33 nM 1.41% | 100 nM 0.94% | 833.33 nM -0.07% | 10000 nM -2.07%

COC(=O)c1ccc(N2CCN(C)CC2)c(NC(=O)c2cccc(OC)c2)c1
inactive: 1 nM 6.88% | 8.33 nM 6.06% | 100 nM -2.23% | 833.33 nM -3.85% | 10000 nM 1.03%

O=C(O)Cc1cccnc1C(=O)O [homoquinolinic-acid]
inactive: 1 nM 3.71% | 8.33 nM -1.17% | 100 nM -11.5% | 833.33 nM 1.81% | 10000 nM 1.14%

CC(=O)N[C@H]1[C@H]([C@H](O)[C@H](O)CO)OC(O)(C(=O)O)C[C@@H]1O (mixture of isomers) [aceneuramic-acid]
inactive: 1 nM -6.31% | 8.33 nM 1.91% | 100 nM -1.39% | 833.33 nM -2.36% | 10000 nM -0.15%

O=C(O)c1ccc2cc(-c3ccc(O)c(C45CC6CC(CC(C6)C4)C5)c3)ccc2c1
inactive: 1 nM 1.24% | 8.33 nM 1.61% | 100 nM -0.4% | 833.33 nM -2.65% | 10000 nM -7.34%

Source: the supplement of paper PMC13380429
